Experimental data reported in PubChem BioAssay (Tox21).
Inconclusive results are not listed. The source made the active and inactive calls. Unless noted, calls follow the shape of the dose curve; as a rule, active = well fitted curve in the direction sought with a large enough effect in the repeat runs; inconclusive = weak or mixed curves; inactive = no such curve, though single readings can be large; an effect the other way counts as inactive or inconclusive.

Experiments:
[1] = qHTS assay to identify small molecule agonists of the hypoxia (HIF-1) signaling pathway - cell viability counter screen (AID 1224844; calls by dose curve; also: nearly all actives have a fitted effect of over 50% in size); conditions: HRE-bla ME-180 viability, CellTiter-Glo luminescence, 17 h; series mostly up to 76.8 µM
How it was run: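 ME-180 HRE-bla cells, 2,000/well, 0.5% dialyzed FBS; 5 hr settle, 17 hr compound at 37C/5% CO2; CCF4-AM reporter read first, then CellTiter-Glo luminescence after 30 min RT.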

[2] = qHTS assay to identify small molecule agonists of H2AX (AID 1224845; active = well fitted activation curve with a large enough effect in the signal ratio in the repeat runs, not every such curve was filed as active; the % refers to the signal ratio); conditions: CHO-K1 phospho-H2AX Ser139 HTRF, 3 h; series mostly up to 154 µM
How it was run: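 Wild-type CHO-K1 cells plated overnight, then exposed 3 hr at 37C to compounds at 15 concentrations (0.76% DMSO). Lysed, then HTRF anti-pH2AX(S139)-cryptate/anti-H2AX-d2 detection after 24 hr at room temperature; emissions 665 and 620 nm.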

[3] = qHTS assay to identify small molecule agonists of the hypoxia (HIF-1) signaling pathway (AID 1224846; active = well fitted activation curve with a large enough effect in the signal ratio in the repeat runs, not every such curve was filed as active; the % refers to the signal ratio); conditions: HRE-bla ME-180 cells, beta-lactamase ratio, 17 h; series mostly up to 76.8 µM
How it was run: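 Cell line: CellSensor HRE-bla ME-180; 2,000 cells/well; 0.5% dialyzed FBS; 5 h preincubation; DMSO compound pin transfer; 17 h, 37C, 5% CO2; CCF4-AM added; bla FRET signal scored for activation.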

[4] = qHTS assay to identify small molecule agonists of H2AX - cell viability counter screen (AID 1224847; calls by dose curve; also: top concentration of the series differs between compounds; nearly all actives have a fitted effect of over 30% in size); conditions: CHO-K1 viability, CellTiter-Glo luminescence, 3 h; series mostly up to 154 µM
How it was run: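 Quantitative HTS viability measurement: CHO-K1 wild-type cells in serum (10% FBS) medium, short 3 hr drug exposure at 37C with 0.76% DMSO, CellTiter-Glo luminescent detection.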

[5] = qHTS RealTime-Glo MT Cell Viability Assay in HepG2 cells - 24 hour (AID 1224867); conditions: RealTime-Glo luminescence; series mostly up to 76.8 µM; also: nearly all actives have a fitted effect of over 50% in size
How it was run: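 Tox21 10K library screened in qHTS format on HepG2 cells carrying RealTime-Glo reagents. Compounds were added after a 5 h preincubation, and the luminescent signal from continuous culture was measured repeatedly during 40 h treatment.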

[6] = qHTS RealTime-Glo MT Cell Viability Assay in HEK293 cells - 32 hour (AID 1224868); conditions: RealTime-Glo luminescence; series mostly up to 76.8 µM; also: top concentration of the series differs between compounds; nearly all actives have a fitted effect of over 50% in size
How it was run: (§1)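 Luminescence generated by NanoLuc from substrate produced by living HEK293 cells served as the viability signal. Each value reflects the reading at its stated time point during continuous 40 h compound exposure at 37 C.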

[7] = qHTS RealTime-Glo MT Cell Viability Assay in HepG2 cells - 40 hour (AID 1224870); conditions: RealTime-Glo luminescence; series mostly up to 76.8 µM; also: nearly all actives have a fitted effect of over 50% in size
How it was run: (§2)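 HepG2 cells mixed with RealTime-Glo MT reagents (NanoLuc plus cell-permeant prosubstrate) were seeded at 600 cells/well, incubated 5 h at 37 C/5% CO2, then pinned with compounds in DMSO; nonlytic luminescence tracked viability during 40 h treatment.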

[8] = A CellTox Green Cytotoxicity Assay to monitor cytotoxicity in HEK293 cells - 40 hour (AID 1224871); conditions: CellTox Green fluorescence; series mostly up to 76.8 µM; also: nearly all actives have a fitted effect of over 45% in size
How it was run: (§3)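 Nonlytic real-time cytotoxicity: HEK293 + CellTox Green reagent plated, 5 h preincubation, pintool compound addition (23 nL in DMSO), 37 C for 40 h, fluorescence measured at successive time points.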

[9] = qHTS RealTime-Glo MT Cell Viability Assay in HEK293 cells - 16 hour (AID 1224872); conditions: RealTime-Glo luminescence; series mostly up to 76.8 µM
How it was run: as §1

[10] = qHTS RealTime-Glo MT Cell Viability Assay in HepG2 cells - 8 hour (AID 1224873); conditions: RealTime-Glo luminescence; series mostly up to 76.8 µM; also: nearly all actives have a fitted effect of over 55% in size
How it was run: as §2

[11] = qHTS RealTime-Glo MT Cell Viability Assay in HEK293 cells - 40 hour (AID 1224874); conditions: RealTime-Glo luminescence; max response: active compounds read low; also: nearly all actives have a fitted effect of over 50% in size
How it was run: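 Cells were seeded together with NanoLuc luciferase and a prosubstrate that viable cells reduce to a luciferase substrate. After a 5 h incubation at 37 C/5% CO2, compounds were added and luminescence was measured repeatedly during 40 h of treatment.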

[12] = A CellTox Green Cytotoxicity Assay to monitor cytotoxicity in HEK293 cells - 24 hour (AID 1224875); conditions: CellTox Green fluorescence; series mostly up to 76.8 µM; also: nearly all actives have a fitted effect of over 45% in size
How it was run: as §3

[13] = A CellTox Green Cytotoxicity Assay to monitor cytotoxicity in HEK293 cells - 0 hour (AID 1224869); conditions: CellTox Green fluorescence; series mostly up to 76.8 µM; also: nearly all actives have a fitted effect of over 50% in size
How it was run: as §3

[14] = qHTS assay to identify small molecule antagonists of the estrogen related receptor signaling pathway with the pleiotropic PPARgamma coactivator (PGC) from Tox21 10K library - cell viability counter screen (AID 1224840; active = well fitted cell-killing curve with a large enough effect in the repeat runs, not every such curve was filed as active; also: nearly all actives have a fitted effect of over 40% in size); conditions: PGC/ERR reporter cells viability, CellTiter-Fluor, 17.5 h; series mostly up to 92.4 µM
How it was run: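 PGC/ERR cells, 2,000/well; 6 h pre-incubation 37 C/5% CO2; cpd in DMSO via pin tool; 17.5 h 37 C; CellTiter-Fluor, 30 min; fluorescence.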

[15] = qHTS assay to identify small molecule agonists of the estrogen related receptor signaling pathway with the pleiotropic PPARgamma coactivator (PGC) from Tox21 10K library (AID 1224842); conditions: PGC/ERR reporter cell line, luciferase ONE-Glo, 18 h; series mostly up to 92.4 µM; also: nearly all actives have a fitted effect of over 15% in size
How it was run: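 PGC/ERR reporter cells (NTP line) were seeded 2,000 per well, rested 6 h at 37 C/5% CO2, then pin-dosed with compounds in DMSO for 18 h at 37 C; luciferase read by One-Glo luminescence after 30 min at room temperature.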

[16] = molecular target: Thyrotropin receptor (Homo sapiens) (UniProt P16473); assay: qHTS assay to identify small molecule agonists of the thyroid stimulating hormone receptor (TSHR) signaling pathway (AID 1224843; calls by dose curve; also: nearly all actives have a fitted effect of over 45% in size); conditions: TSHR-HEK293 cells, cAMP HTRF, agonist mode, 30 min; series mostly up to 92.4 µM
Thyrotropin receptor (Homo sapiens), sequence (P16473 whole entry, looked up): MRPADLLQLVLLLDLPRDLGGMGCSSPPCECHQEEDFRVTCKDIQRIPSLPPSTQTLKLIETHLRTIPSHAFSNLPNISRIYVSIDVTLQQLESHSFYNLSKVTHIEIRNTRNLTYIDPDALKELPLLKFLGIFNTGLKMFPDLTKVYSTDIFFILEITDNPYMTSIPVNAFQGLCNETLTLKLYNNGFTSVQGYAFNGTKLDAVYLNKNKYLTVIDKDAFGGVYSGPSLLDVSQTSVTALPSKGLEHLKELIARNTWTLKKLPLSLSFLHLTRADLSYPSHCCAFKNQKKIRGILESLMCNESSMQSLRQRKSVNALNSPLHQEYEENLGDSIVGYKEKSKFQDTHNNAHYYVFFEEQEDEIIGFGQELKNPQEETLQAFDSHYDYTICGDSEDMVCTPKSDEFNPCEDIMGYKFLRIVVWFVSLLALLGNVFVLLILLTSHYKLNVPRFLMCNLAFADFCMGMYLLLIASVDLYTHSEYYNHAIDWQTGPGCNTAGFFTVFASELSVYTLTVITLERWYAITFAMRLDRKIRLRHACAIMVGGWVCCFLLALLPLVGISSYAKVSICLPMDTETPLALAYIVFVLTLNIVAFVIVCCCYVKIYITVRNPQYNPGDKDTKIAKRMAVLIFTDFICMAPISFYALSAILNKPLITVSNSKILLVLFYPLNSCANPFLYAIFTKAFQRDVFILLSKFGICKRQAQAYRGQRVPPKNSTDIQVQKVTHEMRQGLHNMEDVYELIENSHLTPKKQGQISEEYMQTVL
How it was run: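 Cell line HEK293 with TSHR; density 800/well. Exposure 30 min RT. Readout HTRF cAMP (cAMP-d2/anti-cAMP-cryptate), 1 h RT before reading.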

[17] = qHTS assay to identify small molecule antagonists of the estrogen related receptor (ERR) signaling pathway from Tox21 library (AID 1224848); conditions: ERR reporter cell line, luciferase antagonist mode, 18 h; series mostly up to 92.4 µM; also: nearly all actives have a fitted effect of over 50% in size
How it was run: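 Screening used an ERR reporter line supplied by NTP, exposed for 18 h at 37 C to library compounds delivered in DMSO. Signal was luciferase luminescence developed with ONE-Glo at room temperature for 30 min.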

[18] = qHTS assay to identify small molecule agonists of the estrogen related receptor (ERR) signaling pathway from Tox21 library (AID 1224849; calls by dose curve; also: nearly all actives have a fitted effect of over 15% in size); conditions: ERR reporter cell line, ONE-Glo luciferase, 18 h; series mostly up to 92.4 µM
How it was run: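 ERR cells, 6 h pre-incubation 37 C/5% CO2; cpd in DMSO pinned; 18 h 37 C; ONE-Glo added, 30 min RT; luminescence read. Agonist mode, qHTS.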

[19] = qHTS assay to identify small molecule antagonists of the estrogen related receptor signaling pathway with the pleiotropic PPARgamma coactivator (PGC) from Tox21 10K library (AID 1224841; call rule not given here); conditions: PGC/ERR reporter cell line, ONE-Glo luciferase, 18 h; series mostly up to 92.4 µM
How it was run: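 PGC/ERR cell line, 2,000 cells/well; 6 h pre-incubation 37 C/5% CO2; compounds (DMSO) pinned in; 18 h, 37 C; One-Glo, 30 min RT; luminescence.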
% is scaled to controls: 0 for no effect and ±100 for the full control effect.

CCOC(=O)CC(CC(=O)OCC)(OC(C)=O)C(=O)OCC
inactive: outcome [1] | outcome [2] | outcome [3] | Potency [4] | outcome [5] | Potency [6] | outcome [7] | Potency [8] | Potency [9] | outcome [10] | max response [11] -6.27% | Potency [12]

O=S(=O)(O)CCO
inactive: outcome [1] | outcome [2] | outcome [3] | outcome [5] | Potency [13] | outcome [7] | Potency [8] | outcome [10] | max response [11] -10.5% | Potency [12]

BrC/C=C/CBr
inactive: viability change, negative = cytotoxic [14] 5.69% [at 19 µM] | activity change, negative = cytotoxicity [1] -5.88% [at 15.8 µM] | activation (H2AX phosphorylation) [2] -0.0482% [at 31.6 µM] | activation [3] -1.18% [at 15.8 µM] | activity change, negative = cytotoxicity [5] 3.48% [at 15.8 µM] | activity change, negative = cytotoxic [6] -0.679% [at 15.8 µM] | cytotoxicity [13] 0.203% [at 15.8 µM] | activity change, negative = cytotoxic [7] -1.8% [at 15.8 µM] | cytotoxicity increase [8] 1.51% [at 15.8 µM] | viability change, negative = cytotoxic [10] 2.32% [at 15.8 µM] | max response [11] -1.67% | activity change [12] 2.67% [at 15.8 µM, active compounds read high]

CCC1COC(=O)O1 (centres undefined)
inactive: outcome [15] | outcome [16] | outcome [1] | outcome [2] | outcome [3] | Potency [4] | Potency [17] | outcome [18] | outcome [5] | Potency [6] | Potency [13] | outcome [7] | Potency [8] | Potency [9] | outcome [10] | max response [11] -0.285% | Potency [12]

O=C(O)/C=C/c1ccccc1
inactive: Potency [19] | outcome [15] | outcome [16] | outcome [1] | outcome [2] | outcome [3] | Potency [17] | outcome [18] | outcome [5] | Potency [6] | Potency [13] | outcome [7] | Potency [8] | Potency [9] | outcome [10] | max response [11] -8.08% | Potency [12]

CCN1CN(CC)CN(CC)C1
inactive: outcome [14] | outcome [1] | outcome [2] | outcome [3] | outcome [5] | Potency [6] | Potency [13] | outcome [7] | Potency [8] | outcome [10] | max response [11] 4.59% | Potency [12]

Cc1cc(O)c2c(c1)C(=O)c1cccc(O)c1C2=O
inactive: outcome [1] | outcome [2] | outcome [3] | Potency [4] | outcome [5] | Potency [6] | Potency [13] | outcome [7] | Potency [8] | outcome [10] | max response [11] 3.33% | Potency [12]

Cc1ccc(S(=O)(=O)NC(=O)NC2CCCCCCC2)cc1
inactive: outcome [16] | outcome [1] | outcome [2] | outcome [3] | Potency [4] | outcome [5] | Potency [13] | outcome [7] | Potency [8] | Potency [9] | outcome [10] | max response [11] 0.902% | Potency [12]

CC(=O)N(CC(O)CO)c1c(I)c(C(=O)NCC(O)CO)c(I)c(C(=O)NCC(O)CO)c1I (centres undefined)
inactive: outcome [1] | outcome [2] | outcome [3] | Potency [4] | outcome [5] | Potency [6] | Potency [13] | outcome [7] | Potency [8] | Potency [9] | outcome [10] | max response [11] 6.97% | Potency [12]

Nc1ccnc(=O)[nH]1
inactive: outcome [16] | outcome [1] | outcome [2] | outcome [3] | Potency [4] | Potency [6] | Potency [13] | outcome [7] | Potency [8] | Potency [9] | outcome [10] | max response [11] 4.83% | Potency [12]

CCCCCCCCCCCCCCCC(=O)NCCO
inactive: Potency [19] | outcome [15] | outcome [1] | outcome [2] | Potency [4] | Potency [17] | outcome [18] | outcome [5] | Potency [13] | outcome [7] | Potency [8] | Potency [9] | outcome [10] | max response [11] -2.85% | Potency [12]

CCC(CO)CO
inactive: outcome [1] | outcome [2] | outcome [3] | outcome [5] | Potency [13] | outcome [7] | Potency [8] | Potency [9] | outcome [10] | max response [11] -4.1% | Potency [12]

CC(=O)OCCCc1ccccc1
inactive: outcome [15] | outcome [1] | outcome [2] | outcome [3] | Potency [4] | Potency [17] | outcome [18] | outcome [5] | Potency [6] | Potency [13] | outcome [7] | Potency [8] | Potency [9] | outcome [10] | max response [11] 4.03% | Potency [12]

C[C@H](CCC(=O)O)[C@H]1CC[C@H]2[C@@H]3[C@H](O)C[C@@H]4C[C@H](O)CC[C@]4(C)[C@H]3C[C@H](O)[C@]12C
inactive: outcome [14] | outcome [1] | outcome [2] | outcome [3] | outcome [5] | Potency [6] | Potency [13] | outcome [7] | Potency [8] | Potency [9] | outcome [10] | max response [11] -1.02% | Potency [12]

CCCCCCCCCCCCOC(C)=O
inactive: outcome [16] | outcome [1] | outcome [2] | outcome [3] | Potency [4] | outcome [5] | Potency [13] | outcome [7] | Potency [8] | Potency [9] | outcome [10] | Potency [12]

CO/N=C(/C(=O)N[C@@H]1C(=O)N2C(C(=O)O)=C(Cn3nnc(C)n3)CS[C@H]12)c1csc(N)n1
inactive: outcome [1] | outcome [2] | outcome [3] | outcome [5] | Potency [6] | Potency [13] | outcome [7] | Potency [8] | Potency [9] | max response [11] 1.17% | Potency [12]
